Tests used:
[1] = biological target: Sphingosine kinase 1 (Homo sapiens) (UniProt Q9NYA1); conditions: at 1 µM;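 further: mean SPHK1 inhibition value reported from the GSK PKIS kinase panel screen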
[2] = biological target: T1, Sphingosine kinase 2 (Homo sapiens) (UniProt Q9NRA0); conditions: at 0.1 µM
T1 sequence (whole entry): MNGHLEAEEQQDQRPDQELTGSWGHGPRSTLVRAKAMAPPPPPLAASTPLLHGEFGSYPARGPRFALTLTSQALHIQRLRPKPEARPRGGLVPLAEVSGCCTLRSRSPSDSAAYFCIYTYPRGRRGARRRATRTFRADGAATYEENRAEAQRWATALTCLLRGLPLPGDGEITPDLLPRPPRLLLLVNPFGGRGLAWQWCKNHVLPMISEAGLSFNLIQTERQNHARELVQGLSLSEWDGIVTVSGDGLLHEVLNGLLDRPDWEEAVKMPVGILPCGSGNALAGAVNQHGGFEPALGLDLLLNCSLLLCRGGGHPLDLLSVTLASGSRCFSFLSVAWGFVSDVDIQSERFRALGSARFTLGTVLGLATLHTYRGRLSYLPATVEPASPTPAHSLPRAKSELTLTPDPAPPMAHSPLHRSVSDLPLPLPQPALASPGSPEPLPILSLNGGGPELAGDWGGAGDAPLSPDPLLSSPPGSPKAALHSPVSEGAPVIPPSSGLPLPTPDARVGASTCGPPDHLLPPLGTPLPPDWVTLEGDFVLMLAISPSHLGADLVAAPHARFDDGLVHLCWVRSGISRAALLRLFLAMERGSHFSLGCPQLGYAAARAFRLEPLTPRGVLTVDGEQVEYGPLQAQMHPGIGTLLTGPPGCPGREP

[3] = biological target: T1, Sphingosine kinase 2 (Homo sapiens); conditions: at 1 µM
[4] = biological target: Casein kinase II subunit alpha (Homo sapiens) (UniProt P68400); conditions: at 0.1 µM
[5] = biological target: Casein kinase II subunit alpha (Homo sapiens) (UniProt P68400); conditions: at 1 µM
[6] = biological target: T2, Inhibitor of nuclear factor kappa-B kinase subunit alpha (Homo sapiens) (UniProt O15111); conditions: at 0.1 µM
T2 sequence (whole entry): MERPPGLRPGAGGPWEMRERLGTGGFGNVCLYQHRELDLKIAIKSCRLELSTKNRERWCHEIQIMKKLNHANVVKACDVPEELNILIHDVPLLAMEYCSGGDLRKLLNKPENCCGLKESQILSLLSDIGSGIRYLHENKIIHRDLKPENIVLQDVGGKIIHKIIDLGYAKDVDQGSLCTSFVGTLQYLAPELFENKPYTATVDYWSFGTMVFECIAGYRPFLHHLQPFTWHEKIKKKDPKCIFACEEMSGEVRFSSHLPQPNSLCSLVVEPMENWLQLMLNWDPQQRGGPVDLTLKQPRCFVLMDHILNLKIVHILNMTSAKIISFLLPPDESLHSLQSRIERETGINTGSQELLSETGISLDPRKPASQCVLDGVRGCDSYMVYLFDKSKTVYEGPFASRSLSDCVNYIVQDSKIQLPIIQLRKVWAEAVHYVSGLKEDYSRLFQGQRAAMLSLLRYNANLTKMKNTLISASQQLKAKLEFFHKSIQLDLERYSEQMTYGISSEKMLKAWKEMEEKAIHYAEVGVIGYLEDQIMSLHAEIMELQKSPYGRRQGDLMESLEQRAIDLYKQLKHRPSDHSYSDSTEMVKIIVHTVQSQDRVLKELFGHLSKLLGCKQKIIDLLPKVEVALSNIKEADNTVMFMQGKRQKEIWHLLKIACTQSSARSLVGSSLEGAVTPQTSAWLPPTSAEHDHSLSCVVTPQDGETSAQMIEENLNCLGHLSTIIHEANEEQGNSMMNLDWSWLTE

[7] = biological target: T2, Inhibitor of nuclear factor kappa-B kinase subunit alpha (Homo sapiens); conditions: at 1 µM
[8] = biological target: T3, Inhibitor of nuclear factor kappa-B kinase subunit beta (Homo sapiens) (UniProt O14920); conditions: at 0.1 µM
T3 sequence (whole entry): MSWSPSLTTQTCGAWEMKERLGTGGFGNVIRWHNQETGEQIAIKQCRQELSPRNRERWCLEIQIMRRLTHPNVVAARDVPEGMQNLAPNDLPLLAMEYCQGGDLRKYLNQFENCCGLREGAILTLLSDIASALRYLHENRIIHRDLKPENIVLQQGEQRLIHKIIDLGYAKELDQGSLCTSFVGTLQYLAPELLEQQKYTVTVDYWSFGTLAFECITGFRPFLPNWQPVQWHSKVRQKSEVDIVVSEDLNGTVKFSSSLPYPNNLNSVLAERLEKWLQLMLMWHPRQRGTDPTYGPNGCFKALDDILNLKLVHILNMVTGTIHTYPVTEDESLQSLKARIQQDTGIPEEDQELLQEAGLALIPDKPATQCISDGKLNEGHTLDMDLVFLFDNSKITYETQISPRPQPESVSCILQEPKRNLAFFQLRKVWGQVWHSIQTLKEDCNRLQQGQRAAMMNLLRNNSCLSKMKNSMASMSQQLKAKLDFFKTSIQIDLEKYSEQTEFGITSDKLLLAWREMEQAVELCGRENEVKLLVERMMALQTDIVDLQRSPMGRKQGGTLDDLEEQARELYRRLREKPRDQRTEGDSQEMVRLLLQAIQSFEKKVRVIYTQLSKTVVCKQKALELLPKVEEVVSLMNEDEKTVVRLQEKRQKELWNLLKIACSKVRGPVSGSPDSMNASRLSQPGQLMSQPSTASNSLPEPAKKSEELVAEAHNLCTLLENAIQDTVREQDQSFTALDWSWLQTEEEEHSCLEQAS

[9] = biological target: T3, Inhibitor of nuclear factor kappa-B kinase subunit beta (Homo sapiens); conditions: at 1 µM
[10] = biological target: T4, Inhibitor of nuclear factor kappa-B kinase subunit epsilon (Homo sapiens) (UniProt Q14164); conditions: at 0.1 µM
T4 sequence (whole entry): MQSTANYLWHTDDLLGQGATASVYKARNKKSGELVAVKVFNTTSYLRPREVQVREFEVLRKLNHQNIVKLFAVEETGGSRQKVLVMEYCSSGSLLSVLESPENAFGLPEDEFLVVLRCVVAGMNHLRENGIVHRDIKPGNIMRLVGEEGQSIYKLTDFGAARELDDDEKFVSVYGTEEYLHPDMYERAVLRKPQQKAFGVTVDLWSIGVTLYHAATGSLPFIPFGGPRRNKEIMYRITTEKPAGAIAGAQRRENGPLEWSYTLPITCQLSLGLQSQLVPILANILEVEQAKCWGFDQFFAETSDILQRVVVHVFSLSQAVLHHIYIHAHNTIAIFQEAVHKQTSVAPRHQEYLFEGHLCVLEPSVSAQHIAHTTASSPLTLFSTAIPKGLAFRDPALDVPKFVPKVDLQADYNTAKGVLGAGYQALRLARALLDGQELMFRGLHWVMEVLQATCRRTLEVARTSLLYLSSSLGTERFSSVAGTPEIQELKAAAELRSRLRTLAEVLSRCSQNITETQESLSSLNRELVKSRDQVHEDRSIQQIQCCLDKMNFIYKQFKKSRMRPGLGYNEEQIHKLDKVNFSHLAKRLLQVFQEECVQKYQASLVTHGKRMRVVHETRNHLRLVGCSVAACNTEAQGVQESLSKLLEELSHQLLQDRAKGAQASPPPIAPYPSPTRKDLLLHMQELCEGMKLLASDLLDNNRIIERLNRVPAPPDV

[11] = biological target: T4, Inhibitor of nuclear factor kappa-B kinase subunit epsilon (Homo sapiens); conditions: at 1 µM
[12] = biological target: T5, Serine/threonine-protein kinase Nek1 (Homo sapiens) (UniProt Q96PY6); conditions: at 0.1 µM
T5 sequence (whole entry): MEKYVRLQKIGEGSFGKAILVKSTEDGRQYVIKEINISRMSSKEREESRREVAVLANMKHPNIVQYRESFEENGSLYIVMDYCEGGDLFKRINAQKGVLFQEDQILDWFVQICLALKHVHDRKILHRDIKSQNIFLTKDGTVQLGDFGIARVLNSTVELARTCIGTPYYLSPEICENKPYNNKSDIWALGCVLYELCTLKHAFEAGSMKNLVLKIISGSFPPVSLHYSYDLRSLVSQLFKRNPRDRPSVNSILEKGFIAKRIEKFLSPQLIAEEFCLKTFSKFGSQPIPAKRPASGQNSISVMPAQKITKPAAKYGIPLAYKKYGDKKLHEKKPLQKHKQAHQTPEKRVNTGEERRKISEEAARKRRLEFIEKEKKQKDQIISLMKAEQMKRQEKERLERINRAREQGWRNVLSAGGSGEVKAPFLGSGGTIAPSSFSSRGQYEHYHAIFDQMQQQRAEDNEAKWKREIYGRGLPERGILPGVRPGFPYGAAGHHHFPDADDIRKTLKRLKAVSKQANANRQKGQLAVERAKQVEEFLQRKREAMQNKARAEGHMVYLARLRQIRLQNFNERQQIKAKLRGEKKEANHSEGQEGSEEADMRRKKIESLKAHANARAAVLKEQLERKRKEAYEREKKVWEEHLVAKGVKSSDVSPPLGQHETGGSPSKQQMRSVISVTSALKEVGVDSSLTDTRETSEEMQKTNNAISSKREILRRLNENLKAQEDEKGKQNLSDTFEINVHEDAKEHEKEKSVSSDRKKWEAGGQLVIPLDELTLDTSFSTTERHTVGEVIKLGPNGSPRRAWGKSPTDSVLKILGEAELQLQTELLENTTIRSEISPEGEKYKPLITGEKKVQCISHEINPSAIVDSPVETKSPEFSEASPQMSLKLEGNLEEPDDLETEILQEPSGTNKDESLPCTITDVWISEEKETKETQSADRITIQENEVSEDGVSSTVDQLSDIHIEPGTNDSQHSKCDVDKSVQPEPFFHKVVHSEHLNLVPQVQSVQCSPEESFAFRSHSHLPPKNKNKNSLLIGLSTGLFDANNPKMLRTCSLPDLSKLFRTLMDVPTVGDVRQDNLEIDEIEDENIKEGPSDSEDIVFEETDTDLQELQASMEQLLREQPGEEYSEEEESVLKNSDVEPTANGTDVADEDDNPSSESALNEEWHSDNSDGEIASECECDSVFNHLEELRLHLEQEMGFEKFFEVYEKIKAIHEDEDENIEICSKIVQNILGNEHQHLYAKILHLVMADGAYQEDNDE

[13] = biological target: T5, Serine/threonine-protein kinase Nek1 (Homo sapiens); conditions: at 1 µM
[14] = biological target: T6, Serine/threonine-protein kinase Nek2 (Homo sapiens) (UniProt P51955); conditions: at 0.1 µM
T6 sequence (whole entry): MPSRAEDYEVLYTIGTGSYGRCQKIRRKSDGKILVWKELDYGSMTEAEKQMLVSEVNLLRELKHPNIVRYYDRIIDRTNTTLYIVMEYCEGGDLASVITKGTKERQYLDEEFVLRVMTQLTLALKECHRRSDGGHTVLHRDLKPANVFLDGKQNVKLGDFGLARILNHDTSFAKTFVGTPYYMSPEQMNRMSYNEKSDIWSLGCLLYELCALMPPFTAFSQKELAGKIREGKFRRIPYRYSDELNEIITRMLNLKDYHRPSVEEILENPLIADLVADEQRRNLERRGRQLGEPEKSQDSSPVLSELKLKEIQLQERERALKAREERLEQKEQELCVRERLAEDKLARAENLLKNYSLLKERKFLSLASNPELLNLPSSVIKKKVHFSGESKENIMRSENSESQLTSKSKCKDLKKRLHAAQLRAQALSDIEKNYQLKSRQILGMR

[15] = biological target: T6, Serine/threonine-protein kinase Nek2 (Homo sapiens); conditions: at 1 µM
[16] = biological target: Serine/threonine-protein kinase Nek6 (Homo sapiens) (UniProt Q9HC98); conditions: at 0.1 µM
[17] = biological target: Serine/threonine-protein kinase Nek6 (Homo sapiens) (UniProt Q9HC98); conditions: at 1 µM
[18] = biological target: Serine/threonine-protein kinase Nek7 (Homo sapiens) (UniProt Q8TDX7); conditions: at 0.1 µM
[19] = biological target: Serine/threonine-protein kinase Nek7 (Homo sapiens) (UniProt Q8TDX7); conditions: at 1 µM
[20] = biological target: T7, Serine/threonine-protein kinase Nek9 (Homo sapiens) (UniProt Q8TD19); conditions: at 0.1 µM;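 further: reported value is the mean percent inhibition of NEK9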
T7 sequence (whole entry): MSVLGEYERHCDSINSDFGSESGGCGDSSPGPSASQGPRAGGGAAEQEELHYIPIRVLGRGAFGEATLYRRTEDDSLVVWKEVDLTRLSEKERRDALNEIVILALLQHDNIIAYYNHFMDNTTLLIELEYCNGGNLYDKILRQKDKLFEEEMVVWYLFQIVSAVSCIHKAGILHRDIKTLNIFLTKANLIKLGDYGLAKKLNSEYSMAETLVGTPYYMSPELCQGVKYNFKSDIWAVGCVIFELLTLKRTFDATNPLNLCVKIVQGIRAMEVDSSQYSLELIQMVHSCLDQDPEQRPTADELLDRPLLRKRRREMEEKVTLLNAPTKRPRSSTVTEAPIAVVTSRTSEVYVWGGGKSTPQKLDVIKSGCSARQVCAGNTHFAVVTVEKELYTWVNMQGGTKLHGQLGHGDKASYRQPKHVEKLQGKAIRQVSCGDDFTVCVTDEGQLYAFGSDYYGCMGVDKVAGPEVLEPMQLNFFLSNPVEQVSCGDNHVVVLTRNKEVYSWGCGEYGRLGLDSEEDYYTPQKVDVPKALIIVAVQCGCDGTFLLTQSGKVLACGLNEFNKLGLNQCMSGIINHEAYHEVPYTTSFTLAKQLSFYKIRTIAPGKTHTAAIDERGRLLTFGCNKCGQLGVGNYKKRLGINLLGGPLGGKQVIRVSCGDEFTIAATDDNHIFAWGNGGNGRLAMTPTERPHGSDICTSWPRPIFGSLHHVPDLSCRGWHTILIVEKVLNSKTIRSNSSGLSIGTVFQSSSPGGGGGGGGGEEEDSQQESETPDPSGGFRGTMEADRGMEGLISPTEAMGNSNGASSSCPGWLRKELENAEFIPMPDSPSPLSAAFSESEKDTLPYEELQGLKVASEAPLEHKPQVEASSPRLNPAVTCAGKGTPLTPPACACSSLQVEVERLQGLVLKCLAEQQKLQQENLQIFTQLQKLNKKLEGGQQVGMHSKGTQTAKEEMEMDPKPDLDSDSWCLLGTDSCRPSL

Chain of Casein kinase II subunit alpha (Homo sapiens) (P68400 whole entry, looked up): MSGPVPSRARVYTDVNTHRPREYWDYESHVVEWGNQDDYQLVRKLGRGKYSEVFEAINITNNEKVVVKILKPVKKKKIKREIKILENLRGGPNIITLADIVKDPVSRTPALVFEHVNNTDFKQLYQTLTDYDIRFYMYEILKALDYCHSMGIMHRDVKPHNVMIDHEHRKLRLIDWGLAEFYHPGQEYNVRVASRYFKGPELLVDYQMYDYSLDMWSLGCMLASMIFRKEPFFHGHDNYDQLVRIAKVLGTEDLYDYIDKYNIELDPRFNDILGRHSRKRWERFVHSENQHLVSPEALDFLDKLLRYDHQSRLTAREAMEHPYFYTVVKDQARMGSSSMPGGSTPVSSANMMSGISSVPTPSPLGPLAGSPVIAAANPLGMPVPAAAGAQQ
Chain of Serine/threonine-protein kinase Nek6 (Homo sapiens) (Q9HC98 whole entry): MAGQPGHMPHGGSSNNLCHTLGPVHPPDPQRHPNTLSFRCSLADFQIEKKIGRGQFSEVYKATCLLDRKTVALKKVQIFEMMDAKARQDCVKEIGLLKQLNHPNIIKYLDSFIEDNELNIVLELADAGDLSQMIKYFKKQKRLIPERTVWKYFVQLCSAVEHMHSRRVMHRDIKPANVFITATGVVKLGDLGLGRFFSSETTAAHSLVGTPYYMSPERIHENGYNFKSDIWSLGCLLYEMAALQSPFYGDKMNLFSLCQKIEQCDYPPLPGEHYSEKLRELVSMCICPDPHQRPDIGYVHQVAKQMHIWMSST
Chain of Serine/threonine-protein kinase Nek7 (Homo sapiens) (Q8TDX7 whole entry, looked up): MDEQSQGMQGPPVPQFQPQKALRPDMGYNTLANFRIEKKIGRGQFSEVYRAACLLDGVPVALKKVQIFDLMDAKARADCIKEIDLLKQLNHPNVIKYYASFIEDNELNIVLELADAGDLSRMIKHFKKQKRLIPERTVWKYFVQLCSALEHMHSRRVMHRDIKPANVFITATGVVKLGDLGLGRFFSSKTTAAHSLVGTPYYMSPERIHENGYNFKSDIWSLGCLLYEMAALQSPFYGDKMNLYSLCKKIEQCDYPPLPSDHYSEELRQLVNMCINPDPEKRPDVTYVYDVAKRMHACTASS
Chain of Sphingosine kinase 1 (Homo sapiens) (Q9NYA1 whole entry): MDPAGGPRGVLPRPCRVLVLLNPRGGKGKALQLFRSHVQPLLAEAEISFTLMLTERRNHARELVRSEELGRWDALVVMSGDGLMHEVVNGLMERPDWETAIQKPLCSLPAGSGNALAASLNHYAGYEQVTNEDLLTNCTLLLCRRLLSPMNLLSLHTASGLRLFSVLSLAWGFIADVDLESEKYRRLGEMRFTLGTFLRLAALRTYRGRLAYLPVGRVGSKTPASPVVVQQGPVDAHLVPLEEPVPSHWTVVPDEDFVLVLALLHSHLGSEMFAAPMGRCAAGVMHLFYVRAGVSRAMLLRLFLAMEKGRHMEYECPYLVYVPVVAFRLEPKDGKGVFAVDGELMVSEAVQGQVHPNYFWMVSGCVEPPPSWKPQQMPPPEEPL

CS(=O)(=O)CCNCc1nc(-c2ccc3ncnc(Nc4ccc(F)c(Cl)c4)c3c2)cs1
inhibition [1]: 0.42% | inhibition [2]: 0.49% | inhibition [3]: -0.93% | inhibition [4]: 1.14% | inhibition [5]: 5.94% | inhibition [6]: -4.65% | inhibition [7]: -4.39% | inhibition [8]: -0.32% | inhibition [9]: 1.99% | inhibition [10]: 1.53% | inhibition [11]: 2.88% | inhibition [12]: -0.13% | inhibition [13]: 1.85% | inhibition [14]: 2.32% | inhibition [15]: 2.06% | inhibition [16]: 3.94% | inhibition [17]: 4.01% | inhibition [18]: -1.48% | inhibition [19]: 1.7% | inhibition [20]: 0.58%
